In PubChem BioAssay (NCATS):
Inconclusive results are not listed. A number with no mark means an inactive call. Activity calls are given as the source filed them. Calls come from the whole dose curve; as a rule, active = well fitted activation curve with a large enough effect; inconclusive = small, poorly fitted or top-dose-only effect; inactive = flat fitted curve, though single readings scatter.

Assay: Cellular Toxicity (caspase-3) Jurkat (AID 655);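 note: cells exposed to compound for 16 h at 37 °C before reading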
Details: Jurkat caspase-3 activation, luminescence; caspase-3 activation: at 92.2 µM (top of the series), DMSO = 0%, tamoxifen = 100%
Source text: NIH Chemical Genomics Center [NCGC]
NIH Molecular Libraries Screening Centers Network [MLSCN]
National Institutes of Environmental Health Sciences [NIEHS]
National Toxicology Program [NTP]
We have developed a 1536-well cell-based assay for quantitative high throughput screening (qHTS) against a number of cell lines to determine in vitro caspase 3/7 of small molecules. This particular assay uses the Jurkat cell line which is derived from human T cell leukemia.
NCGC Assay Protocol Summary:
The Caspase-Glo 3/7 assay (Promega) is a homogeneous method to measure caspase-3 and caspase-7 activities in cultured cells. The quantitation of caspase 3/7 activity is based on the cleavage of a peptide-aminoluciferin substrate. After caspase cleaves the substrate the free aminoluciferin is liberated and serves as the substrate of luciferase, which generates the light. The luminescent signal is proportional to amount of caspase 3/7 activity present.
Using the Caspase-Glo 3/7 assay, the amount of caspase 3/7 activity was measured in the Jurkat cell line with complete culture medium following compound treatment for 16 hours. The assay was performed in opaque white 1536-well plates. In the screen, tamoxifen and doxorubicin were used as positive controls. Library compounds were measured for their ability to cause the activation of caspase 3/7 in the cell line, as reflected by an increase in luminescence signal, in a concentration-dependent manner. Data were normalized to the controls for basal activity (DMSO only) and 100% stimulation (100 uM tamoxifen). AC50 values were determined from concentration-response data modeled with the standard Hill equation.
qHTS protocol for caspase 3/7 assay in Jurkat cells
[Step] [Parameter] [Value] [Description]
1. Reagent; 5 uL; 5000 Jurkat cells/well
3. Controls; 23 nL; Tamoxifen 0.23 uM to 100 uM & Doxorubicin 7.0 pM to 100 uM
4. Time; 16 hr; 37 °C incubation
5. Reagent; 5 uL; Caspase-Glo 3/7 reagent
6. Time; 20 min; Room Temperature
7. Detection; Luminescence; Viewlux plate reader
Keywords: caspase 3/7, apoptosis, Jurkat cell line, luminescence, NTPHTS, NTPHTS_NCGC, NIEHS, EPA, DSSTox, MLSMR, MLSCN, NIH Roadmap, qHTS, NCGC

| SMILES | caspase-3 activation |
| --- | --- |
| O=C(O)c1ccccc1[N+](=O)[O-] | -0.644% |
| C=Cc1ccccn1 | 0.756% |
| CC(C)=CCl | -0.417% |
| O=CNc1ccccc1 | 0.613% |
| CCCC=O | -0.873% |
| ON=C1CCCCC1 | -0.266% |
| Cc1cccc2sc(N)nc12 | -0.319% |
| O=C1OC(=O)c2cc([N+](=O)[O-])ccc21 | -2.27% |
| O=[N+]([O-])c1cccc(C(F)(F)F)c1 | 0.763% |
| Nc1cccc(S(=O)(=O)O)c1 | -0.29% |
| CC(O)COC(C)(C)C (stereo not given) | 0.633% |
| Nc1cc(S(=O)(=O)O)ccc1O | -0.212% |
| CC#N | 1.05% |
| O=P(O)(OCc1ccccc1)OCc1ccccc1 | 1.88% |
| CCCCOCCOCCOCCCC | 0.193% |
| O=c1[nH][nH]c(=O)c2cc([N+](=O)[O-])ccc12 | -0.126% |
| CC(=O)c1nccs1 | 0.174% |
| CCC(C)O (stereo not given) | 0.184% |
| CCNc1cc(O)ccc1C | 0.87% |
| CC(C)(c1cc(Br)c(OCC(Br)CBr)c(Br)c1)c1cc(Br)c(OCC(Br)CBr)c(Br)c1 (stereo not given) | 99.2% (active) |

| SMILES | caspase-3 activation |
| --- | --- |
| c1ccc2n[nH]nc2c1 | 1.47% |
| CCc1ccccc1 | 1.71% |
| Cc1cccc(C(=O)O)c1[N+](=O)[O-] | 0.0965% |
| NC=O | 2.21% |
| CC(=O)OC(C)C | -0.432% |
| Cc1cccc2cccnc12 | -0.137% |
| CC(C)C=O | 0.00972% |
| CCCCC=O | -1.47% |
| NC(=O)NC(N)=O | 0.487% |
| C=C(C)C(=O)OCC(C)C | 0.091% |
| Cc1ccc(C)c(N)c1 | 0.403% |
| CCCC(Cl)CCCC(Cl)CCC(Cl)CCC(Cl)CCC(Cl)CCCC(Cl)CCC (stereo not given) | -0.794% |
| CC=C(Cl)Cl | -0.538% |
| Nc1cc(Cl)c([N+](=O)[O-])cc1O | 1.7% |
| CC(=O)Nc1ccc(N)cc1 | 0.0249% |
| CCOc1cccc(N)c1 | -1.1% |
| CCCCCNCCCCC | -1.44% |
| OC(CCl)CCl | 0.028% |
| c1ccsc1 | 0.61% |
| O=C(O)c1ccc(Cl)cc1Cl | -1.11% |
